In ChEMBL document CHEMBL2218924, “A broad activity screen in support of a chemogenomic map for kinase signalling research and drug discovery” (Biochem J, 2013):

The compounds below were run against T1, Serine/threonine-protein kinase STK11 (Homo sapiens) (UniProt Q15831). Conditions: at 1 µM.
T1 sequence (whole entry): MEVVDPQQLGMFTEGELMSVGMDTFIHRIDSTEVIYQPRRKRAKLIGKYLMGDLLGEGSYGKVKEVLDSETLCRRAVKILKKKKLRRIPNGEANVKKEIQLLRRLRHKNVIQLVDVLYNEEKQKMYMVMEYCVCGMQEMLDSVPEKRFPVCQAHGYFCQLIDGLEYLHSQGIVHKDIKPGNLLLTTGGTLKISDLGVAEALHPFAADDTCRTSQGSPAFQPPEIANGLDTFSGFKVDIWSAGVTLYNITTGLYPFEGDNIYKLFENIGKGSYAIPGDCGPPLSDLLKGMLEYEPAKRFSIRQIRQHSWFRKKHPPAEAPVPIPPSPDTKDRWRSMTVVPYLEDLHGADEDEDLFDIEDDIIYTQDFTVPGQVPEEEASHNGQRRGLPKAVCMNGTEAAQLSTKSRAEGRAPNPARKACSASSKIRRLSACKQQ

Question: How did the residual activity turn out when `CCN(CC)CCCCN1c2ccccc2Oc2ccc(Cl)cc21` was run?
Answer: The residual activity was 103%.

Question: For `O=C1NC(=O)c2cc(Nc3ccc(F)cc3)c(Nc3ccc(F)cc3)cc21`, which residual activity is on record?
Answer: The residual activity was 102%.

Question: With `COc1cccc(-c2cc(=O)c3ccccc3o2)c1N` as the compound, how does the residual activity read?
Answer: Its residual activity is 103%.

Question: With `Cc1cccc(-c2[nH]c(C(C)(C)C)nc2-c2ccc3c(c2)OCO3)n1` as the compound, how does the residual activity read?
Answer: Its residual activity is 102%.

Question: How did the residual activity turn out when `N#C/C(=C(\N)Sc1ccc(N)cc1)c1ccccc1C(F)(F)F` was run?
Answer: The residual activity was 105%.

Question: With `CC(=O)c1ccc(N2CCOCC2)cc1O` as the compound, how does the residual activity read?
Answer: Its residual activity is 97%.

Question: With `COc1cc2ncnc(Nc3ccc(O)c(Br)c3)c2cc1OC` as the compound, how does the residual activity read?
Answer: The residual activity was 106%.

Question: How did the residual activity turn out when `O=C1Nc2cc(Br)ccc2/C1=C1/Nc2ccccc2/C1=N\O` was run?
Answer: Its residual activity is 99%.

Question: Which residual activity does the source give for `COc1cc2ncnc(Nc3ccc(NC(=O)c4ccccc4)cc3)c2cc1OC` here?
Answer: Its residual activity is 108%.

Question: `Nc1cccc(-c2cc3c(Oc4cccc(O)c4)ncnc3[nH]2)c1` was tested. Which residual activity did it give?
Answer: The residual activity was 67%.

Question: For `CCC(=O)Nc1ccc2ncnc(Nc3cccc(Br)c3)c2c1`, which residual activity is on record?
Answer: The residual activity was 96%.

Question: Which residual activity does the source give for `O=C1Nc2ccc(Br)cc2/C1=C\c1cc2c([nH]1)CCCC2` here?
Answer: The residual activity was 97%.

Question: `CN(C)CCCn1cc(C2=C(c3c[nH]c4ccccc34)C(=O)NC2=O)c2ccccc21` was tested. Which residual activity did it give?
Answer: The residual activity was 105%.

Question: How did the residual activity turn out when `O=C1Nc2ccccc2/C1=C1/Nc2ccccc2/C1=N\OCCC(O)CO` (stereo not drawn) was run?
Answer: The residual activity was 30%.

Question: For `CC[n+]1c(/C=C/N(C)c2ccccc2)n(-c2ccccc2)c2ccc(-c3nc4ccccc4s3)cc21`, which residual activity is on record?
Answer: Its residual activity is 98%.

Question: `CC(C)n1cnc2/c(=N/c3cccc(Cl)c3)nc(NCCO)[nH]c21` was tested. Which residual activity did it give?
Answer: The residual activity was 96%.

Question: Which residual activity does the source give for `Oc1ccc(-c2nc(-c3ccc(F)cc3)c(-c3ccncc3)[nH]2)cc1` here?
Answer: Its residual activity is 108%.

Question: How did the residual activity turn out when `CC(=O)O/N=C1\C(=C2\C(=O)Nc3cc(Br)ccc32)Nc2ccccc21` was run?
Answer: The residual activity was 98%.

Question: Which residual activity does the source give for `O=C1NC(=O)c2c1c1c3ccccc3[nH]c1c1[nH]c3cc(Br)ccc3c21` here?
Answer: The residual activity was 96%.

Question: For `CNc1cc2c(Nc3cccc(Br)c3)ncnc2cn1`, which residual activity is on record?
Answer: The residual activity was 99%.

Question: With `CO[C@H]1C[C@@H]2CC[C@@H](C)[C@@](O)(O2)C(=O)C(=O)N2CCCC[C@H]2C(=O)O[C@H]([C@H](C)C[C@@H]2CC[C@@H](O)[C@H](OC)C2)CC(=O)[C@H](C)/C=C(\C)[C@@H](O)[C@@H](OC)C(=O)[C@H](C)C[C@H](C)/C=C/C=C/C=C/1C` as the compound, how does the residual activity read?
Answer: Its residual activity is 101%.

Question: With `Cn1cc(/C=C2\C(=O)Nc3ccc(S(N)(=O)=O)cc32)c2ccccc21` as the compound, how does the residual activity read?
Answer: The residual activity was 103%.

Question: Which residual activity does the source give for `CO[C@H]1[C@@H](OC)C[C@H](C)[C@@H](OC)C2=CC(=O)C=C(NC(=O)/C(C)=C/C=C/[C@H](OC)[C@@H](OC(N)=O)/C(C)=C/[C@@H]1C)C2=O` here?
Answer: The residual activity was 97%.

Question: Which residual activity does the source give for `O=[N+]([O-])c1ccc(-c2nc(-c3ccc(F)cc3)c(-c3ccncc3)[nH]2)cc1` here?
Answer: The residual activity was 98%.

Question: Which residual activity does the source give for `Oc1ccc(Nc2nc(-c3ccc(Cl)cc3)cs2)cc1` here?
Answer: Its residual activity is 108%.

Question: `C[C@@H](N)[C@H]1CC[C@H](C(=O)Nc2ccncc2)CC1` was tested. Which residual activity did it give?
Answer: Its residual activity is 97%.

Question: With `c1ccc2c(-c3ccncc3)c[nH]c2c1` as the compound, how does the residual activity read?
Answer: The residual activity was 100%.

Question: Which residual activity does the source give for `COc1cc2ncnc(Nc3ccc(Oc4ccccc4)cc3)c2cc1OC` here?
Answer: Its residual activity is 102%.
